PubChem BioAssay (NCI)
This is part of a sample that, as a whole, favours compounds with a hit. Of some 83,000 tested, about 20% had one in any assay.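 Results are percent growth after 48 hours of single-concentration exposure. 100 means growth as in untreated cells, lower positive values show inhibition; negative values down to -100 show cell death.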 The source made the active and inactive calls. The calls were made as follows: active = growth percent below 10; inactive = the rest.

Assays:
Test in all cases: NCI-60 one-dose screen, 48 h (100 = growth as untreated, 0 = no growth, -100 = all killed)
Details in all cases: 10 µM unless noted
HCT-15 colon = tested on: HCT-15 colon
HT29 colon = tested on: HT29 colon
SNB-75 CNS = tested on: SNB-75 CNS
SNB-19 CNS = tested on: SNB-19 CNS
PC-3 prostate = tested on: PC-3 prostate
SK-MEL-5 melanoma = tested on: SK-MEL-5 melanoma
UACC-62 melanoma = tested on: UACC-62 melanoma
LOX IMVI melanoma = tested on: LOX IMVI melanoma
SK-MEL-28 melanoma = tested on: SK-MEL-28 melanoma
SK-MEL-2 melanoma = tested on: SK-MEL-2 melanoma
EKVX NSCLC = tested on: EKVX NSCLC
SN12C renal = tested on: SN12C renal
UO-31 renal = tested on: UO-31 renal
TK-10 renal = tested on: TK-10 renal
ACHN renal = tested on: ACHN renal
CAKI-1 renal = tested on: CAKI-1 renal
A498 renal = tested on: A498 renal
CCRF-CEM leukemia = tested on: CCRF-CEM leukemia
MOLT-4 leukemia = tested on: MOLT-4 leukemia
U251 CNS = tested on: U251 CNS

Measured: growth

Cc1cc(NS(=O)(=O)c2ccc(-c3cnc(C4CC4)o3)cc2)ccc1Cl
inactive: HCT-15 colon 17% | SNB-19 CNS 44.3% | PC-3 prostate 24.7% | SK-MEL-5 melanoma 24.8% | UACC-62 melanoma 26.4% | LOX IMVI melanoma 46.5% | SK-MEL-28 melanoma 50.5% | SK-MEL-2 melanoma 45.3% | EKVX NSCLC 28.5% | SN12C renal 48.4% | UO-31 renal 46.5% | TK-10 renal 54.3% | ACHN renal 40.4% | CAKI-1 renal 34.7% | CCRF-CEM leukemia 14.4% | MOLT-4 leukemia 17.8%
active: HT29 colon -17.1% | SNB-75 CNS -0.004% | A498 renal -17.8%

COc1cc2nc(N3CCCC3)nc(NCCc3ccccc3)c2cc1OC
active: HCT-15 colon -55.1% | HT29 colon 5.28% | LOX IMVI melanoma -74.8% | CCRF-CEM leukemia 0.115% | MOLT-4 leukemia -2.23%
inactive: SNB-75 CNS 93.5% | SNB-19 CNS 87.6% | PC-3 prostate 67% | SK-MEL-5 melanoma 90.3% | UACC-62 melanoma 94.7% | SK-MEL-28 melanoma 88.6% | SK-MEL-2 melanoma 103% | EKVX NSCLC 59.5% | SN12C renal 75.9% | UO-31 renal 69.2% | TK-10 renal 98.3% | ACHN renal 85.7% | CAKI-1 renal 80.5% | A498 renal 83.1%

N=C(N)c1ccc(-c2ccc(-c3ccc4ccccc4c3)s2)s1
inactive: SNB-75 CNS 89.3% | PC-3 prostate 71.9% | SK-MEL-5 melanoma 84.4% | SK-MEL-28 melanoma 92.8% | SK-MEL-2 melanoma 101% | EKVX NSCLC 51.8% | UO-31 renal 55.6% | TK-10 renal 19% | ACHN renal 25.7% | CAKI-1 renal 59.2% | A498 renal 66.6%
active: HCT-15 colon -82.4% | HT29 colon -60.5% | SNB-19 CNS -40.4% | UACC-62 melanoma -6.73% | LOX IMVI melanoma -56.6% | SN12C renal -62.2% | CCRF-CEM leukemia -27.8% | MOLT-4 leukemia -46.7%

N#Cc1c(-c2ccc(Cl)cc2)nc(NN=Cc2ccco2)nc1N1CCOCC1
inactive: HCT-15 colon 80.3% | HT29 colon 87% | SNB-75 CNS 10.3% | SNB-19 CNS 80% | PC-3 prostate 68.3% | SK-MEL-5 melanoma 80.9% | UACC-62 melanoma 58.2% | LOX IMVI melanoma 78.7% | SK-MEL-28 melanoma 65.9% | SK-MEL-2 melanoma 82.3% | EKVX NSCLC 46.5% | SN12C renal 82.1% | UO-31 renal 27.1% | TK-10 renal 68.8% | ACHN renal 76.7% | CAKI-1 renal 62.8% | CCRF-CEM leukemia 88.7% | MOLT-4 leukemia 83%
active: A498 renal -19.9%

Cn1c(=O)c2c(nc3n(-c4ccc(Cl)cc4Cl)c(Sc4nc(-c5ccccc5)c(C#N)c(=O)[nH]4)cn23)n(C)c1=O
inactive: HCT-15 colon 63.1% | HT29 colon 57.1% | SNB-19 CNS 24.7% | PC-3 prostate 75.7% | SK-MEL-5 melanoma 90.4% | UACC-62 melanoma 63.2% | LOX IMVI melanoma 33.5% | SK-MEL-28 melanoma 87.8% | SK-MEL-2 melanoma 99% | EKVX NSCLC 59.5% | SN12C renal 33% | ACHN renal 14.2% | CAKI-1 renal 59.4% | A498 renal 33.5% | CCRF-CEM leukemia 47.7% | MOLT-4 leukemia 75.8%
active: SNB-75 CNS -5.62% | UO-31 renal -1.67% | TK-10 renal 5.58%

N#C/C(=C\c1ccc(-c2ccc(Cl)c(Cl)c2)o1)c1nc(-c2ccco2)cs1
active: TK-10 renal -7.19%
inactive: HCT-15 colon 34.6% | HT29 colon 88% | SNB-75 CNS 70.7% | SNB-19 CNS 100% | PC-3 prostate 95.8% | SK-MEL-5 melanoma 70.5% | UACC-62 melanoma 78.3% | LOX IMVI melanoma 93.9% | SK-MEL-28 melanoma 114% | SK-MEL-2 melanoma 108% | EKVX NSCLC 52.4% | SN12C renal 98.6% | UO-31 renal 69.2% | ACHN renal 94% | CAKI-1 renal 81.3% | A498 renal 94.2% | CCRF-CEM leukemia 94.1%

COc1ccc(Nc2nc(SC)nc(-c3cccc([N+](=O)[O-])c3)c2C#N)cc1
inactive: HCT-15 colon 78.6% | HT29 colon 70.3% | SNB-75 CNS 10.3% | SNB-19 CNS 79% | PC-3 prostate 75.8% | SK-MEL-5 melanoma 70.9% | UACC-62 melanoma 69.5% | LOX IMVI melanoma 70.8% | SK-MEL-28 melanoma 84.9% | SK-MEL-2 melanoma 94.9% | EKVX NSCLC 70.5% | SN12C renal 64.5% | UO-31 renal 17.7% | TK-10 renal 84% | ACHN renal 16.9% | CAKI-1 renal 63% | A498 renal 57.8% | CCRF-CEM leukemia 114% | MOLT-4 leukemia 99.8%

CC(C)(O)c1cn(CCCCN2C(=O)C(=O)c3ccccc32)nn1
inactive: HCT-15 colon 101% | HT29 colon 107% | SNB-75 CNS 68% | SNB-19 CNS 95.9% | PC-3 prostate 96.3% | SK-MEL-5 melanoma 99.7% | UACC-62 melanoma 98.1% | LOX IMVI melanoma 91.6% | SK-MEL-28 melanoma 113% | SK-MEL-2 melanoma 101% | EKVX NSCLC 93.7% | SN12C renal 102% | UO-31 renal 82.7% | TK-10 renal 108% | ACHN renal 104% | CAKI-1 renal 93.9% | A498 renal 71.7% | CCRF-CEM leukemia 101% | MOLT-4 leukemia 94.6%

C=CC(=O)Nc1cccc(Nc2nc(SC)nc(-c3cccc([N+](=O)[O-])c3)c2C#N)c1
active: A498 renal -1.13%
inactive: HCT-15 colon 52.2% | HT29 colon 33.7% | SNB-75 CNS 23.2% | SNB-19 CNS 79.5% | PC-3 prostate 37.5% | SK-MEL-5 melanoma 55.2% | UACC-62 melanoma 65.7% | LOX IMVI melanoma 46.1% | SK-MEL-28 melanoma 25.3% | SK-MEL-2 melanoma 46.8% | EKVX NSCLC 53.2% | SN12C renal 62.9% | UO-31 renal 60.8% | TK-10 renal 32.1% | ACHN renal 55.6% | CAKI-1 renal 42.6% | CCRF-CEM leukemia 72.2% | MOLT-4 leukemia 59.8%

COc1ccc(CCNc2nc(SC)nc(-c3cccc([N+](=O)[O-])c3)c2C#N)cc1OC
inactive: HCT-15 colon 90.9% | HT29 colon 93.6% | SNB-75 CNS 61.8% | SNB-19 CNS 71.9% | PC-3 prostate 75.2% | SK-MEL-5 melanoma 88.2% | UACC-62 melanoma 80.8% | LOX IMVI melanoma 88.6% | SK-MEL-28 melanoma 91.8% | SK-MEL-2 melanoma 98.6% | EKVX NSCLC 80.5% | SN12C renal 84% | UO-31 renal 84.8% | TK-10 renal 112% | ACHN renal 72% | CAKI-1 renal 78% | A498 renal 94.8% | CCRF-CEM leukemia 98.7% | MOLT-4 leukemia 95%

N#Cc1c(-c2ccc(Cl)cc2)nc(N=Nc2c(O)[nH]c3ccc(Cl)cc23)nc1N1CCOCC1
inactive: HCT-15 colon 100% | HT29 colon 107% | SNB-75 CNS 68.7% | SNB-19 CNS 101% | PC-3 prostate 99.2% | SK-MEL-5 melanoma 97.3% | UACC-62 melanoma 93.7% | LOX IMVI melanoma 83.2% | SK-MEL-28 melanoma 101% | SK-MEL-2 melanoma 98.1% | EKVX NSCLC 86.1% | SN12C renal 97% | UO-31 renal 67.5% | TK-10 renal 120% | ACHN renal 94.6% | CAKI-1 renal 85.2% | A498 renal 73.2% | CCRF-CEM leukemia 111% | MOLT-4 leukemia 110%

COc1cccc(-c2nn(C(C)(C)C)cc2-c2ccnc(NCCCNS(=O)(=O)c3ccc(C)cc3)c2)c1
inactive: HCT-15 colon 107% | HT29 colon 105% | SNB-75 CNS 69.8% | SNB-19 CNS 102% | PC-3 prostate 102% | SK-MEL-5 melanoma 100% | UACC-62 melanoma 107% | LOX IMVI melanoma 99.5% | SK-MEL-28 melanoma 112% | SK-MEL-2 melanoma 108% | EKVX NSCLC 100% | SN12C renal 103% | UO-31 renal 85.3% | TK-10 renal 98.8% | ACHN renal 102% | CAKI-1 renal 92.8% | A498 renal 94% | CCRF-CEM leukemia 94.6% | MOLT-4 leukemia 103%

O=C1/C(=C/C(Cl)=C/c2ccccc2)SC(=S)N1CCc1ccc(O)cc1
inactive: SNB-75 CNS 17.3% | EKVX NSCLC 11% | TK-10 renal 16.8%
active: HCT-15 colon 2.94% | HT29 colon 1.54% | SNB-19 CNS 6.88% | U251 CNS -58.3% | SK-MEL-5 melanoma -47.6% | UACC-62 melanoma -24.7% | SK-MEL-28 melanoma -26% | SN12C renal 6.85% | UO-31 renal -84.5% | ACHN renal -73.4% | CAKI-1 renal -15.7% | A498 renal -0.593% | CCRF-CEM leukemia 9.68% | MOLT-4 leukemia 9.33%

CC1(C)CC[C@]2(C(=O)Nc3ccccn3)CC[C@]3(C)C(=CC[C@@H]4[C@@]5(C)C/C(=C/c6cccnc6)C(=O)C(C)(C)[C@@H]5CC[C@]43C)[C@H]2C1
inactive: HCT-15 colon 18.9% | HT29 colon 25.1% | SNB-75 CNS 45.2% | SNB-19 CNS 63.8% | PC-3 prostate 19.9% | UACC-62 melanoma 34.1% | LOX IMVI melanoma 14.9% | SK-MEL-28 melanoma 48.2% | SK-MEL-2 melanoma 63.9% | EKVX NSCLC 42.5% | SN12C renal 32.6% | UO-31 renal 37.4% | TK-10 renal 68.9% | ACHN renal 26.5% | CAKI-1 renal 36.3% | A498 renal 39.9% | CCRF-CEM leukemia 20.9% | MOLT-4 leukemia 13.2%
active: SK-MEL-5 melanoma -14.8%

COc1cccc(-c2nc3sccn3c2-c2ccnc(NCCCNS(=O)(=O)c3cccc(Cl)c3)c2)c1
active: SK-MEL-5 melanoma -12.5% | UACC-62 melanoma -7.03% | MOLT-4 leukemia 9.9%
inactive: HCT-15 colon 28.7% | HT29 colon 54.5% | SNB-75 CNS 51.8% | SNB-19 CNS 66.3% | PC-3 prostate 21.7% | LOX IMVI melanoma 35.6% | SK-MEL-28 melanoma 67.4% | SK-MEL-2 melanoma 39.8% | EKVX NSCLC 40.6% | SN12C renal 45.5% | UO-31 renal 20.4% | TK-10 renal 71.5% | ACHN renal 37.5% | CAKI-1 renal 25.9% | A498 renal 54.4% | CCRF-CEM leukemia 18.1%

c1ccc(-c2c(-c3ccccc3)[n+](Cc3ccc4ccccc4c3)c(-c3ccc(-c4nc5ccccc5s4)cc3)n2Cc2ccc3ccccc3c2)cc1
active: HCT-15 colon -91.5% | HT29 colon -85.5% | SNB-75 CNS -78.8% | SNB-19 CNS -97.6% | PC-3 prostate -88.8% | SK-MEL-5 melanoma -98.3% | UACC-62 melanoma -75.2% | LOX IMVI melanoma -98.3% | SK-MEL-28 melanoma -88.3% | EKVX NSCLC -93.4% | SN12C renal -86.7% | UO-31 renal -94.1% | TK-10 renal -80.9% | ACHN renal -96.8% | CAKI-1 renal -89.5% | A498 renal -97.4% | CCRF-CEM leukemia -14.8% | MOLT-4 leukemia -51.9%
